Results filed as inconclusive are left out. Where a call stands in place of a potency, no number is given. The source made the active and inactive calls. Unless noted, the call rests on the fitted dose curve.
Columns and labels:
[1] = Nuclear factor erythroid 2-related factor 2/antioxidant responsive element (Nrf2/ARE) small molecule agonists: luciferase reporter gene qHTS assay in human keratinocytes (AID 1919969); further: nearly all actives have a fitted effect of over 35% in size; further: potency means the concentration at half of the fitted maximal effect
[2] = target: Gonadotropin-releasing hormone receptor (Homo sapiens) (UniProt P30968); test: Human gonadotropin-releasing hormone receptor (GnRHR) small molecule agonists, calcium flux assay in GnRHR-HEK293 cells (AID 1920063); further: nearly all actives have a fitted effect of over 35% in size
Procedure, shortened: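 GnRHR-HEK293, 1500 cells/well, 18 h 37 C/5% CO2; Ca dye 1 h 37 C; cpd pinned (DMSO), agonist mode; kinetic FL 480/540, 3 min, 1 s reads; 15 conc, n=3.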

[3] = target: KiSS-1 receptor (Homo sapiens) (UniProt Q969F8); test: Human kisspeptin (KISS1R) small molecule agonists, calcium flux assay in KISS1R-HEK293 cells (AID 1920064; active means well fitted activation curve with a large enough effect in the repeat runs)
Procedure, shortened: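 Stable human KISS1R HEK293 line; 18 h plating, 37 C/5% CO2; calcium dye 1 h 37 C; compound pin transfer; kinetic fluorescence Ex/Em 480/540, 3 min.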

[4] = G protein-coupled receptor (GPCR) small molecule agonists, calcium flux assay: HEK293 wild type cell line counter screen (AID 1920065)
Procedure, shortened: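 Kinetic fluorescence at Ex/Em 480/540, recorded every second over 3 min, served as the read-out after compound addition. Each compound was tested at 15 concentrations in triplicate on cells pre-loaded with calcium dye for 1 h.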

[5] = p53 small molecule agonists, cell-based qHTS assay with human liver microsomes (AID 1963577);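 further: p53 response element beta-lactamase reporter cells with liver microsomes plus NADPH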
Procedure, shortened: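 In this qHTS, p53 response-element beta-lactamase cells receive test compound together with a microsome/NADPH activating system (0.5 mg/mL final each) and are incubated 16 h at 37 C before LiveBLAzer fluorescence detection.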

[6] = p53 small molecule agonists, cell-based qHTS assay with rat liver microsomes (AID 1963578)
Procedure, shortened: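 Agonist mode in p53RE-bla reporter cells, with compounds co-incubated 16 h at 37 C alongside 0.5 mg/mL rat liver microsomes and 0.5 mg/mL NADPH (final), followed by a 2 h LiveBLAzer detection step.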

[7] = p53 small molecule agonists, cell-based qHTS assay with human liver microsomes: qHTS cell viability counter screen (AID 1963579); further: nearly all actives have a fitted effect of over 45% in size
Procedure, shortened: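 Metabolically activated exposure: compounds, human liver microsomes and NADPH (0.5 mg/mL final apiece) were added to p53RE-bla cells seeded 5 h earlier, left 16 h at 37 C, and then assessed for viability by CellTiter-Glo luminescence.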

[8] = target: Beta-2 adrenergic receptor (Homo sapiens) (UniProt P07550); test: Adrenergic beta2 receptor (ADRB2) small molecule antagonists, cell-based qHTS assay (AID 1963592); further: series mostly up to about 92 µM; nearly all actives have a fitted effect of over 50% in size
Procedure, shortened: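 Cells (CHO, stable ADRB2 overexpression) incubated 18-20hr at 37C; compounds added from DMSO; agonist mix (1nM isoproterenol, 100uM IBMX, 25uM Ro-20-1724) added; 0.5hr RT; d2-cAMP and anti-cAMP-cryptate added; 1hr RT; 665/615 nm read.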

[9] = target: Beta-2 adrenergic receptor (Homo sapiens) (UniProt P07550); test: Adrenergic beta2 receptor (ADRB2) small molecule agonists, cell-based qHTS assay (AID 1963593);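 further: CHO cells stably overexpressing human ADRB2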
Procedure, shortened: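 CHO cells stably over-expressing ADRB2 were plated overnight at 37C, then dosed with compounds plus a stimulation mix containing 100uM IBMX and 25uM Ro-20-1724 for 0.5hr at room temperature. cAMP was measured by HTRF competition, 1hr.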

[10] = target: D(2) dopamine receptor (Homo sapiens) (UniProt P14416); test: Dopamine D2 receptor (DRD2) small molecule agonists, cell-based qHTS assay (AID 1963594); further: nearly all actives have a fitted effect of over 35% in size
Procedure, shortened: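 HEK293 cells stably expressing DRD2 were cultured 24 h at 37 C, then given Ro20-1724 (0.1 mM final) and compounds for 10 min at room temperature. NKH477 (200nM) was then added for 30 min. cAMP was read by HTRF.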

[11] = target: D(2) dopamine receptor (Homo sapiens) (UniProt P14416); test: Dopamine D2 receptor (DRD2) small molecule antagonists, cell-based qHTS assay (AID 1963595; active means well fitted inhibition curve with a large enough effect in the signal ratio in the repeat runs, with a control signal flat; the % refers to the signal ratio)
Procedure, shortened: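 Antagonism was scored as restored cAMP in HEK293-DRD2 cells. These cells were stimulated with 200 nM NKH477 and 12 nM quinpirole for 30 min at room temperature, in the presence of 0.1 mM Ro20-1724.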

[12] = p53 small molecule agonists, cell-based qHTS assay with rat liver microsomes: qHTS cell viability counter screen (AID 1963580); further: nearly all actives have a fitted effect of over 45% in size
Procedure, shortened: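 p53RE-bla HCT-116 cells (4,000/well) rested 5 h at 37 C, then given Tox21 compounds in DMSO with rat liver microsomes (0.5 mg/mL final) plus NADPH (0.5 mg/mL final) for 16 h at 37 C. Viability read by CellTiter-Glo luminescence after 30 min at room temperature.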

[13] = p53 small molecule agonists, cell-based qHTS assay: qHTS cell viability counter screen (AID 1963581); further: nearly all actives have a fitted effect of over 45% in size
Procedure, shortened: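 HCT-116 p53RE-bla cells, 4,000/well, plated 5 h before compound pin transfer; 16 h at 37 C; bla substrate 2 h RT; then CellTiter-Glo, 30 min RT, luminescence.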

[14] = p53 small molecule agonists, cell-based qHTS assay (AID 1963582; active means well fitted activation curve with a large enough effect in the signal ratio in the repeat runs, not every such curve was filed as active; the % refers to the signal ratio)
Procedure, shortened: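 Reporter line: p53RE-bla. Pre-incubation 5 h, 37 C, 5% CO2; compound (DMSO, pin tool) 16 h, 37 C; B/G FRET substrate 2 h RT; fluorescence intensity read.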

[15] = target: 5-hydroxytryptamine receptor 2A (Homo sapiens) (UniProt P28223); test: 5-hydroxytryptamine receptor 2A (HTR2A) small molecule antagonists, cell-based qHTS assay (AID 1963586); further: nearly all actives have a fitted effect of over 45% in size
Procedure, shortened: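 Antagonist-mode intracellular calcium assay: DOI (4 nM) added after 5 min compound pre-incubation at room temperature to dye-loaded HTR2A-CHO cells. Fluorescence followed for 3 min, sampled every second.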

[16] = target: 5-hydroxytryptamine receptor 2A (Homo sapiens) (UniProt P28223); test: 5-hydroxytryptamine receptor 2A (HTR2A) small molecule agonists, cell-based qHTS assay (AID 1963587); further: nearly all actives have a fitted effect of over 30% in size; further: potency means the concentration at half of the fitted maximal effect
Procedure, shortened: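 HTR2A-CHO cells, plated 18 h at 37 C/5% CO2, dye-loaded 1 h at 37 C; compounds in DMSO added by pin tool (agonist mode). Intracellular calcium flux read as kinetic fluorescence on FDSS over 2 min at 1 s intervals.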

[17] = target: Muscarinic acetylcholine receptor M1 (Homo sapiens) (UniProt P11229); test: Cholinergic receptor muscarinic 1 (CHRM1) small molecule antagonists, cell-based qHTS assay (AID 1963588); further: nearly all actives have a fitted effect of over 40% in size; further: potency means the concentration at half of the fitted maximal effect
Procedure, shortened: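 CHRM1-CHO calcium-flux assay, antagonist mode. Cells were seeded 18 h, dye-loaded 1 h at 37 C and given compound for 5 min at RT, then acetylcholine was added at 50nM. FDSS fluorescence was read 3 min; 15 concentrations, three runs.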

[18] = target: Muscarinic acetylcholine receptor M1 (Homo sapiens) (UniProt P11229); test: Cholinergic receptor muscarinic 1 (CHRM1) small molecule agonists, cell-based qHTS assay (AID 1963589); further: nearly all actives have a fitted effect of over 35% in size; further: potency means the concentration at half of the fitted maximal effect
Procedure, shortened: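 Human M1 in stable CHO line; 18 h plating, 1 h dye load 37 C; cpd added (agonist mode); Ca2+ fluorescence kinetic read, 1 s intervals; 15 conc, 3 runs.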

[19] = cAMP Responsive Elements (CRE) small molecule agonists, cell-based qHTS assay (AID 1963590)
Procedure, shortened: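 HEK 293T CRE-bla, 2,000 cells/well, 18 h preincubation 37 C/5% CO2; cpds (DMSO) pinned, 3 h; LiveBLAzer B/G FRET substrate, 2 h RT.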

[20] = cAMP Responsive Elements (CRE) small molecule antagonists, cell-based qHTS assay (AID 1963591; active means well fitted inhibition curve with a large enough effect in the signal ratio in the repeat runs, not every such curve was filed as active; the % refers to the signal ratio)
Procedure, shortened: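 Beta-lactamase reporter read by FRET substrate (LiveBLAzer B/G) after 2 h at room temperature. CRE-bla HEK293T cells had received compound plus 0.25 uM (final) NKH477 for 3 h at 37 °C.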

Sequence of Beta-2 adrenergic receptor (Homo sapiens) (P07550 whole entry, looked up): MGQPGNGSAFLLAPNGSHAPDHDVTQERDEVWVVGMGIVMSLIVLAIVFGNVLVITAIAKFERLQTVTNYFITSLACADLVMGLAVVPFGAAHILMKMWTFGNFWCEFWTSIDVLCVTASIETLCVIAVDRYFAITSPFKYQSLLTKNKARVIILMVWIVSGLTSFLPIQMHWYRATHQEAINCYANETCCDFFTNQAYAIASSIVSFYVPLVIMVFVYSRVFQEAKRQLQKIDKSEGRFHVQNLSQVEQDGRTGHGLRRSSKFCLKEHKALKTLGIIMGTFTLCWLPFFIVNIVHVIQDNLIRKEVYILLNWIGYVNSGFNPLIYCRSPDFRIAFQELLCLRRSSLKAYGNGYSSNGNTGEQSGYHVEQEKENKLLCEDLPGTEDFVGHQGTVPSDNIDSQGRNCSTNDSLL
Sequence of 5-hydroxytryptamine receptor 2A (Homo sapiens) (P28223 whole entry, looked up): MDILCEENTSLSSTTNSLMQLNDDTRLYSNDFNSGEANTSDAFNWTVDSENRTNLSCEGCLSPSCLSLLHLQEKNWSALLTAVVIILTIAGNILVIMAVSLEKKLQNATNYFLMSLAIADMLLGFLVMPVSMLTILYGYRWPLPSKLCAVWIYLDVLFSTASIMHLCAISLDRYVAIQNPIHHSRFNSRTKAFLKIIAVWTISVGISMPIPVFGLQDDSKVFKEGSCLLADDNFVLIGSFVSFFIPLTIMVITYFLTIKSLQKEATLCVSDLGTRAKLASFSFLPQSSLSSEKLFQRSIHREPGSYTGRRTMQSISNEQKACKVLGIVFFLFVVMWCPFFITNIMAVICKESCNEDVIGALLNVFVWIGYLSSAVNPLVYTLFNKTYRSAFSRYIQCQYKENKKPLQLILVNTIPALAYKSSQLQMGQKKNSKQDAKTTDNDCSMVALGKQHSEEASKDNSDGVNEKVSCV
Sequence of Muscarinic acetylcholine receptor M1 (Homo sapiens) (P11229 whole entry, looked up): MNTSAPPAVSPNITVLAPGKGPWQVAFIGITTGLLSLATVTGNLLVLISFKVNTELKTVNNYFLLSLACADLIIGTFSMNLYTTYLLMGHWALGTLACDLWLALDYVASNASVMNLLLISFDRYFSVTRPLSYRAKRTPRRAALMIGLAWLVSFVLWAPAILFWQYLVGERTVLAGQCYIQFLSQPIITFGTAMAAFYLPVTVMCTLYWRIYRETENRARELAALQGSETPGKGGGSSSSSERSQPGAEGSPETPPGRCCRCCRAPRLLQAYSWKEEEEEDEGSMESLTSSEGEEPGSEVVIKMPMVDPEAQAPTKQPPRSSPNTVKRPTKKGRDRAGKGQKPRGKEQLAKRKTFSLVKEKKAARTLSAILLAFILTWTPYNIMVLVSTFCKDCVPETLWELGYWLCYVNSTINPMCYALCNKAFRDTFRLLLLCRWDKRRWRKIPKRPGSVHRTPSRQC
Sequence of D(2) dopamine receptor (Homo sapiens) (P14416 whole entry, looked up): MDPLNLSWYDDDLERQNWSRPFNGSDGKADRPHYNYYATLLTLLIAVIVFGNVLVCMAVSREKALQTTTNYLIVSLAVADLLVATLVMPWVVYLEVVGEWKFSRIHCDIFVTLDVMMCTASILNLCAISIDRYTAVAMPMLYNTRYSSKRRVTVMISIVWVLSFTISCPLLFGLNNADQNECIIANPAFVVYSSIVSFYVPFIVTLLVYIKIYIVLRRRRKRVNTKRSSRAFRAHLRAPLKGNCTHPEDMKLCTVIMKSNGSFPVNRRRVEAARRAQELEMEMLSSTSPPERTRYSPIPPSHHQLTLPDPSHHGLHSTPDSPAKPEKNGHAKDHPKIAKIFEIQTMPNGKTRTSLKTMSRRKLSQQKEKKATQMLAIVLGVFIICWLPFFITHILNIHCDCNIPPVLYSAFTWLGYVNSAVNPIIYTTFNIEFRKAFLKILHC
Sequence of KiSS-1 receptor (Homo sapiens) (Q969F8 whole entry, looked up): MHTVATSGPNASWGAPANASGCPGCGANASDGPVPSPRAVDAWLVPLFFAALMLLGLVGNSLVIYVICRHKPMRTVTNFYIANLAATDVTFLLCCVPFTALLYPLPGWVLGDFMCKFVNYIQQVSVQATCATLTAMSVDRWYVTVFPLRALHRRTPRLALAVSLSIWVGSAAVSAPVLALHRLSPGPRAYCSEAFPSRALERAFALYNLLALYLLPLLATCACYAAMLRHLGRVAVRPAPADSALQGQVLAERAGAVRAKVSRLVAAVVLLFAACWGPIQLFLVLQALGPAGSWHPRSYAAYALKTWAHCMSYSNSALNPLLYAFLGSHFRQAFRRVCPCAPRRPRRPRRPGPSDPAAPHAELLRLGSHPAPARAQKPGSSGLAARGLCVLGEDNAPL
Sequence of Gonadotropin-releasing hormone receptor (Homo sapiens) (P30968 whole entry, looked up): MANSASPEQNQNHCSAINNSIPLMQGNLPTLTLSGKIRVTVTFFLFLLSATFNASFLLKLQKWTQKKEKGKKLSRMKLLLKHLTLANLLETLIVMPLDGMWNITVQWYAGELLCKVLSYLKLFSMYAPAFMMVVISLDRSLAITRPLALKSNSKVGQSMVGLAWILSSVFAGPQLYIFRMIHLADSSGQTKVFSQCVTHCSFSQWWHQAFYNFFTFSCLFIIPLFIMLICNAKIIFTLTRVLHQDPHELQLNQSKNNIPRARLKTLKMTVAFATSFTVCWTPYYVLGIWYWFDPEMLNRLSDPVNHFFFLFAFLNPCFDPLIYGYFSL

| SMILES | Potency [1] | Potency [2] | Potency [3] | Potency [4] | Potency [5] | Potency [6] | Potency [7] | Potency [8] | Potency [9] | Potency [10] | Potency [11] | Potency [12] | Potency [13] | Potency [14] | Potency [15] | Potency [16] | Potency [17] | Potency [18] | Potency [19] | Potency [20] |
| --- | --- | --- | --- | --- | --- | --- | --- | --- | --- | --- | --- | --- | --- | --- | --- | --- | --- | --- | --- | --- |
| C[C@@H]1O[C@@H](O[C@@H]2C=C3CC[C@@H]4[C@H](CC[C@]5(C)[C@@H](c6ccc(=O)oc6)CC[C@]45O)[C@@]3(C)CC2)[C@H](O)[C@H](O)[C@H]1O | 0.0106 µM (active) | inactive | inactive | inactive | inactive | inactive | inactive | inactive | inactive | inactive | inactive | – | – | – | – | – | – | – | – | – |
| CC(=O)c1cc(C(C)(C)C)cc2c1CCC2(C)C | inactive | inactive | inactive | inactive | inactive | – | inactive | inactive | inactive | – | inactive | inactive | inactive | inactive | inactive | inactive | inactive | inactive | inactive | – |
| CCc1nn(C)c(C(=O)NCc2ccc(C(C)(C)C)cc2)c1Cl | inactive | inactive | inactive | inactive | inactive | inactive | – | inactive | inactive | – | – | – | – | – | inactive | inactive | inactive | inactive | – | – |
| Cc1cc(C)cc(OP(=O)(Oc2cc(C)cc(C)c2)Oc2cc(C)cc(C)c2)c1 | inactive | inactive | inactive | inactive | inactive | – | – | inactive | – | inactive | inactive | – | inactive | inactive | inactive | inactive | inactive | inactive | inactive | inactive |
| CCC(C)(C)C(=O)OC1=C(c2ccc(Cl)cc2Cl)C(=O)OC12CCCCC2 | 9.69 µM (active) | inactive | inactive | inactive | – | inactive | inactive | inactive | inactive | – | inactive | inactive | – | inactive | inactive | inactive | inactive | – | – | – |
| Oc1cc(Cl)c(Cl)c(Cl)c1 | 65 µM (active) | inactive | inactive | inactive | inactive | inactive | – | inactive | – | inactive | inactive | inactive | inactive | – | inactive | – | inactive | inactive | – | inactive |
| O=NN1CCNCC1 | 76.1 µM (active) | inactive | inactive | inactive | inactive | inactive | – | inactive | – | – | inactive | inactive | – | inactive | inactive | inactive | inactive | inactive | inactive | inactive |
| CC1(C)CC/C(=C/c2ccc(Cl)cc2)C1(O)Cn1cncn1 (stereo not given) | 43 µM (active) | inactive | inactive | inactive | inactive | inactive | – | – | – | – | inactive | inactive | – | – | – | – | inactive | inactive | – | – |
| NS(=O)(=O)C(F)(F)C(F)(F)C(F)(F)C(F)(F)C(F)(F)C(F)(F)C(F)(F)C(F)(F)F | 68.6 µM (active) | inactive | inactive | inactive | – | inactive | inactive | inactive | inactive | – | inactive | inactive | inactive | – | inactive | inactive | inactive | 0.0022 µM (active) | – | inactive |
| Cc1cc(C2CC2)nc(Nc2ccccc2)n1 | 68.6 µM (active) | inactive | inactive | inactive | inactive | inactive | inactive | – | – | – | inactive | – | inactive | inactive | inactive | inactive | 14.9 µM (active) | inactive | – | – |
| CS/C(C)=N/OC(=O)N(C)SN(C)C(=O)O/N=C(\C)SC | 68.6 µM (active) | inactive | inactive | inactive | – | – | inactive | inactive | inactive | inactive | inactive | inactive | inactive | inactive | inactive | 43.6 µM (active) | inactive | inactive | inactive | inactive |
| Oc1c(Cl)c(Cl)cc(Cl)c1Cl | inactive | inactive | inactive | inactive | – | – | inactive | – | inactive | inactive | inactive | inactive | inactive | – | inactive | inactive | inactive | inactive | – | – |
| CCCCOP(=O)(O)OCCCC | inactive | inactive | inactive | inactive | – | – | inactive | inactive | inactive | inactive | inactive | – | inactive | – | inactive | inactive | inactive | inactive | inactive | inactive |
| O=S(=O)(Cl)c1ccccc1 | inactive | inactive | inactive | inactive | – | – | inactive | inactive | inactive | inactive | inactive | inactive | inactive | – | inactive | inactive | inactive | inactive | inactive | – |
| COP(=S)(OC)Oc1ccc([N+](=O)[O-])cc1Cl | inactive | inactive | inactive | inactive | – | – | inactive | inactive | – | inactive | – | – | inactive | inactive | inactive | inactive | inactive | – | inactive | inactive |
| Oc1ccc(Cc2ccc(O)cc2)cc1 | inactive | inactive | inactive | inactive | – | inactive | inactive | inactive | – | inactive | inactive | inactive | – | inactive | – | inactive | inactive | inactive | inactive | inactive |
